Assay results reported in the supplement of paper PMC6555819.

How the values were obtained:
Test in all cases: PBM binding z-score (relative to random genomic background probes); higher = stronger binding; sequences stand for … in GC…GCGATTGACAGCGTAGAATGAAGG
[1] = system: FXR:RXRa (NR concentration 270 nM, RXRa partner concentration 90 nM)
Method in brief: (§1)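 Binding z-scores take random background probes as their reference. They come from custom Agilent 4×180K protein-binding microarrays incubated 1 h with ligand-free nuclear receptor dimers, with antibodies against each partner (one per run) detecting binding. Scanned fluorescence was regression-normalized.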

[2] = system: LXRa:RXRa (NR concentration 270 nM, RXRa partner concentration 90 nM)
Method in brief: as §1

[3] = system: LXRa homodimer (NR concentration 270 nM)
Method in brief: as §1

[4] = system: LXRb:RXRa (NR concentration 270 nM, RXRa partner concentration 90 nM)
Method in brief: as §1

[5] = system: LXRb homodimer (NR concentration 270 nM)
Method in brief: as §1

[6] = system: PPARa:RXRa (NR concentration 270 nM, RXRa partner concentration 90 nM)
Method in brief: as §1

[7] = system: PPARg:RXRa (NR concentration 180 nM, RXRa partner concentration 90 nM)
Method in brief: as §1

[8] = system: PPARg:RXRa 270nM:90nM, anti-RXR (NR concentration 270 nM, RXRa partner concentration 90 nM)
Method in brief: as §1

[9] = system: PPARg:RXRa 30nM:10nM, anti-RXR (NR concentration 30 nM, RXRa partner concentration 10 nM)
Method in brief: as §1

[10] = system: PPARg:RXRa 90nM:30nM, anti-RXR (NR concentration 90 nM, RXRa partner concentration 30 nM)
Method in brief: as §1

[11] = system: PPARg:RXRa DBDmut IVT, anti-RXR (DBD mutation: RXRa K156A/R161A, NR concentration 270 nM, RXRa partner concentration 90 nM)
Method in brief: as §1

[12] = system: PPARg:RXRa IVT, anti-PPARg (NR concentration 270 nM, RXRa partner concentration 90 nM)
Method in brief: as §1

[13] = system: PPARg DBDmut:RXRa IVT, anti-PPARg (DBD mutation: PPARg1 K132A/R137A, NR concentration 270 nM, RXRa partner concentration 90 nM)
Method in brief: as §1

[14] = system: PPARg DBDmut IVT, anti-PPARg (DBD mutation: PPARg1 K132A/R137A, NR concentration 270 nM)
Method in brief: as §1

[15] = system: PPARg homodimer (NR concentration 180 nM)
Method in brief: as §1

[16] = system: PXR:RXRa (NR concentration 270 nM, RXRa partner concentration 90 nM)
Method in brief: as §1

[17] = system: PXR homodimer (NR concentration 270 nM)
Method in brief: as §1

[18] = system: RARa:RXR (NR concentration 270 nM, RXRa partner concentration 90 nM)
Method in brief: as §1

[19] = system: RARa homodimer (NR concentration 270 nM)
Method in brief: as §1

[20] = system: RARb:RXRa (NR concentration 270 nM, RXRa partner concentration 90 nM)
Method in brief: as §1

| Sequence | PBM binding z-score [1] | PBM binding z-score [2] | PBM binding z-score [3] | PBM binding z-score [4] | PBM binding z-score [5] | PBM binding z-score [6] | PBM binding z-score [7] | PBM binding z-score [8] | PBM binding z-score [9] | PBM binding z-score [10] | PBM binding z-score [11] | PBM binding z-score [12] | PBM binding z-score [13] | PBM binding z-score [14] | PBM binding z-score [15] | PBM binding z-score [16] | PBM binding z-score [17] | PBM binding z-score [18] | PBM binding z-score [19] | PBM binding z-score [20] |
| --- | --- | --- | --- | --- | --- | --- | --- | --- | --- | --- | --- | --- | --- | --- | --- | --- | --- | --- | --- | --- |
| TCTTTTAGATCAATAGAGGTTAAGAAAGTGCGCT | 1.13 | 4.04 | 0.769 | 2.06 | 0.963 | 2.16 | 0.209 | 2.08 | 3.57 | 2.92 | 1.67 | 1.53 | 1.94 | 1.81 | 0.69 | 3.35 | 0.207 | 2.08 | -0.186 | 1.23 |
| CAAACTAGGTCAAGAGGTCGAAGTCCGCTTCCCG | 5.04 | 4.11 | 1.22 | 2.77 | 0.502 | 5.23 | 8.83 | 7.41 | 5.95 | 7.63 | 8.31 | 7.97 | 1.18 | 0.351 | 3.87 | 3.56 | 0.441 | 4.93 | 1.54 | 4.44 |
| CCTCGGAGGACAACAGGAGGTCAGATCTGCCAGA | 1.11 | 2.26 | 2.76 | 1.83 | -0.568 | 1.91 | 0.67 | 0.241 | -0.484 | -0.22 | 0.382 | 0.149 | -0.732 | -1.41 | 1.21 | 2.05 | 0.364 | 2.18 | 0.26 | 2.81 |
| CCGACTGAGGCATAAGGTTACCATAAGCCAGCCC | 0.414 | 2.01 | -0.182 | 1.05 | -1.08 | 1.18 | 0.973 | 1.31 | -0.0351 | 0.852 | 0.216 | -0.451 | -0.747 | -0.854 | 0.366 | 0.286 | -0.308 | 1.03 | 0.101 | 0.876 |
| ATATGTAAGTTATCGGGTCATTCAGTTTGCGCAT | 2.13 | 2.33 | 1.43 | 2.61 | 1.02 | 2.93 | 1.83 | 2.22 | 0.702 | 1.72 | 2.89 | 3.27 | 1.57 | 1.8 | 1.64 | 3.39 | 6.97 | 2.93 | 1.29 | 2.05 |
| AGAATGAGGTTATACGTAGATCAGGCAAGAAAGT | 1.83 | 1.82 | -0.142 | 1.29 | -0.0449 | 3.31 | 1.97 | 2.21 | 0.758 | 1.71 | 3.76 | 2.33 | 1.04 | 0.362 | 0.366 | 1.01 | 0.159 | 1.51 | 0.831 | 1.29 |
| GAACCAAGGTGAATAGGTCGTTGATGAGTAGGCG | 0.855 | 0.803 | -0.0902 | 0.55 | -0.922 | 2.46 | 1.74 | 1.97 | 0.275 | 1.25 | 1.81 | 2.56 | -0.234 | -0.27 | 0.411 | 0.765 | -0.0642 | 1.68 | -0.0573 | 1.95 |
| ACAGACAGGTGTGTGAAGGTAACTCAGCTGGACG | 0.0191 | -0.00303 | -0.46 | -0.618 | -0.921 | -0.347 | 0.522 | -0.0357 | -0.212 | -0.375 | -0.215 | -0.0763 | -0.159 | -0.168 | -0.299 | -0.399 | -0.457 | -0.395 | -0.0972 | -0.265 |
| AATCAAAGTTCATCTAGGTAACGTAAGATATGCT | 6.64 | 6.2 | 7.11 | 4.15 | 2.37 | 4.75 | 4.35 | 4.25 | 2.04 | 3.19 | 0.153 | 2.87 | 1.79 | 1.11 | 2.75 | 4.95 | 7.06 | 3.24 | 1.38 | 5.22 |
| GCTATTAGTTGAAAGGGCAACCGAATGATTCTCG | 0.555 | 0.733 | 0.435 | 0.971 | 0.134 | 2.33 | 2.9 | 4.29 | 2.39 | 4.05 | 0.456 | 1.11 | 0.0571 | 0.432 | 1.15 | 0.708 | 0.108 | 1.38 | 0.652 | 2 |
| CCTGGTTGGTCAGGAGGTCACACACCGGATATGA | 3.43 | 3.17 | 1.62 | 3.13 | 0.647 | 3.89 | 2.6 | 3.31 | 0.453 | 1.96 | -0.199 | 2.62 | -0.128 | -0.135 | 2.95 | 3.98 | 0.67 | 4.45 | 1.25 | 3.44 |
| GCGACTGAGGCATCAGCAGGTTACCATAACTTAA | -0.539 | -0.504 | -0.511 | -0.382 | -0.493 | -0.272 | 0.31 | -0.607 | -0.469 | -0.443 | -0.328 | -0.559 | -1.15 | -0.218 | -0.486 | -0.397 | -0.552 | 0.102 | -0.596 | -0.298 |
| GAGACTGGGGCATCAGCAGGTTACCATAACTTAA | 0.0727 | 0.0866 | -0.0013 | 1.28 | 0.0718 | 1.73 | 1.71 | 1.63 | 0.0526 | 0.657 | 4.76 | 4.68 | 0.663 | 0.792 | 0.579 | 0.391 | 0.295 | 0.706 | -0.0469 | 1.09 |
| ATTACAGGGTCATCGTAGGCCAGAGTACGCACAG | 7.11 | 6.64 | 1.78 | 4.65 | 2.02 | 6.2 | 7.1 | 6.16 | 2.72 | 5.18 | 2.45 | 4.43 | 2.06 | 2.49 | 4.05 | 5.5 | 1.66 | 5.52 | 1.45 | 4.45 |
